aSyn UTR act – Activators working through SNCA 5'UTR binding (MLPCN). alpha-synuclein 5'UTR reporter, activators screen. activity score, % (tested at 7.5 µM), hits read low. 300,000 tested, 7.1% active. AID 1814; in the data active = activity score below about -60%
The depositor's hits bear a star. A selection follows.

SMILES	aSyn UTR act
Brc1ccc(Sc2cnc3ccccc3n2)cc1	-77.1*
CSc1ccc(N2C(=O)NC3(CCCCC3)C2=O)cc1	-111.1*
Cc1ccc2oc(=O)c(/C=C(\O)c3ccccc3)nc2c1	-79.2*
COc1ccc(-c2csc(N3N=C(C)C(C)C3=O)n2)cc1 (stereo not given)	-87.2*
CC(=O)n1c2ccccc2c2nc3ccccc3nc21	-98.1*
CC(=O)c1ccc(NC(=O)c2ccn(C(=O)OCC(C)C)n2)cc1	-85.7*
Cc1ccc2c(C)c(C(=O)N(C)C(C)c3ccon3)oc2c1C (stereo not given)	-149.2*
COc1ccc(Cc2nn3c(-c4ccccc4Br)nnc3s2)cc1	37.1
COc1cc(/C(C)=N/Nc2ccc(C(=O)O)cc2)cc(OC)c1OC	-101.3*
Cc1ccccc1NC(=O)OCc1ccccc1	-84.4*
Clc1ccc(-c2csc(N3CCCCCC3)n2)cc1	-85.3*
CC(C)[C@H](NC(=O)c1ccccc1Cl)C(=O)Nc1nc(-c2ccccn2)cs1	63.6
CC(C)Oc1ccccc1C1CC(=O)Nc2cc3c(cc21)OCCO3 (stereo not given)	72.8
CCOc1ccc2nc(NC(=O)C3CCN(C(=O)c4ccco4)CC3)sc2c1	-98.5*
Cc1ccccc1NC(=O)c1cnc2ccccn2c1=O	61.8
COc1cc(/C=C(\C#N)c2nc3c(s2)CCCC3)ccc1O	-158.3*
Cc1cc2nc(-c3ccc(SCC(=O)NC(C)C)nc3)[nH]c2cc1C	-134.4*
CC1Oc2cc3oc4c(O)c(O)ccc4c(=O)c3c(O)c2C1(C)C (stereo not given)	-149.6*
COc1ccc(-c2nnc(-c3ccc(Br)o3)o2)cc1OC	-89.9*
Cc1ccc(C(=O)Nc2cc(Cl)ccc2OC(=O)c2ccc(C)cc2)cc1	-226.8*
O=C(CC1CCCCC1)Nc1nc2ccccc2s1	-129.8*
COc1cccc(/C=C2\CCC(C3CCCC3)C2=O)c1OC (stereo not given)	-163.3*
O=C(NC1=NCCS1)c1ccc(-c2ccc(Cl)cc2)o1	-191.3*
CCOc1ccc(NC(=S)Nc2cccc3cnccc23)cc1	-89.1*
COC(=O)c1sccc1-c1ccc(C(=O)Nc2cccc(Cl)c2)o1	-124.9*
SMILES	aSyn UTR act
CC(C)(C)C1(C)OC(=O)C(=Cc2ccc(OCC(=O)Nc3ccccc3)cc2)C(=O)O1 (stereo not given)	-84.1*
C=C(C)CSc1nncn1/N=C/c1ccc(OC)cc1	-187.0*
Cc1ccc(/C=C(\C#N)c2nc3ccccc3[nH]2)s1	-228.6*
CC(C)(C)c1ccc(NC(=O)COC(=O)C2=COCCO2)cc1	-89.5*
Cc1ccc2[nH]c(C(=O)N3CCCCC3)cc2c1	-97.6*
Cc1nc(C#N)c(N/N=C/c2c(F)cccc2Cl)o1	-62.1*
CCOc1ccc2oc(C(=O)Nc3cc(C)ccn3)c(C)c2c1	-67.5*
Cc1nc2oc3ccc(F)cc3c(=O)c2cc1C(=O)NC(C)(C)C	-75.8*
CCn1c2ccccc2c2cc(NC(=O)CSc3nnc(-c4cccc(F)c4)o3)ccc21	-67.9*
Brc1ccccc1OCCOc1cccc2cccnc12	-72.2*
CCS(=O)(=O)Nc1ccc(C2=NN(C(=S)Nc3ccccc3)C(c3ccco3)C2)cc1 (stereo not given)	-80.5*
Cc1ccccc1-c1nnc(SCc2ccccc2)o1	-190.7*
COc1ccc(-c2csc(Nc3ccc(C)cn3)n2)cc1	-180.3*
Oc1c(-c2cc(-c3ccco3)[nH]n2)ccc2ccccc12	-170.3*
CCCCOc1ccc(C(=O)N2CCCCCC2)cc1	-80.5*
COc1ccc(C2=NN(CN3C(=O)C(=O)c4ccccc43)C(c3ccc(C)cc3)C2)cc1 (stereo not given)	-115.9*
CCC(=O)n1nc(-c2ccc(OC)cc2)nc1SC	-92.4*
C/C(=N\Nc1ccc(C(F)(F)F)cn1)c1ccncc1	-148.1*
COc1cc(/C=N/Nc2ccc(C(=O)O)cc2)cc(OC)c1OC	-147.9*
COc1ccc(CNc2ccc(C)c(C)c2)cc1	-71.7*
O=C(Nc1cccc(Cl)c1)Nc1ccc2c(c1)OCO2	-159.3*
Cc1c(C)n(CCc2ccccc2)c2ncnc(NCCCO)c12	-140.8*
CN(C)c1ccc(/C=N/Nc2cccc(C(=O)O)c2)cc1	77.0
COc1cc2c(c(OC)c1OC)-c1ccc(OC)c(=O)cc1[C@@H](NC(C)=O)CC2	95.7
O=C(Nc1cnc2sccn2c1=O)c1ccccc1Cl	-180.0*
SMILES	aSyn UTR act
O=c1[nH]c2ccccc2nc1CCc1ccccc1	-89.7*
Cc1cccc(N2CCN(C(=O)CNC(=O)c3ccccc3)CC2)c1C	-81.3*
Cc1ccc(C(=O)Nc2ccc(N3CCCC3)cc2)cc1	-160.1*
O=c1c2ccccc2nnn1CSc1ccccc1	-74.7*
Cc1ccc(C(=O)NCCc2cccs2)cc1	73.2
COc1cccc(OCc2cc(C(=O)NC(C)c3cnn(C)c3C)no2)c1 (stereo not given)	-77.4*
N=c1oc2cc(O)ccc2cc1C(=O)Nc1ccc(F)cc1	-147.8*
O=c1c(-c2ccc3c(c2)OCCO3)coc2cc(OC3OC(CO)C(O)C(O)C3O)ccc12 (stereo not given)	-86.3*
O=C(COC(=O)c1ccc(O)cc1)Nc1cccc(S(=O)(=O)N2CCCCC2)c1	28.6
O=C(c1cccs1)N1CCN(c2ncc(C(F)(F)F)cc2Cl)CC1	-70.8*
Cc1ccc2oc3nc(C)c(C(=O)O)cc3c(=O)c2c1	-102.6*
Cc1occc1C(=O)N/N=C/C(Br)=C/c1ccccc1	-219.2*
Cc1ccc(/C(N)=N/OC(=O)c2cccs2)cc1	-124.4*
Cc1nc(S(=O)(=O)N(C)Cc2ccccc2)c(C#N)c(C)c1Cl	-117.8*
Cc1cc(C)nc(NC(=O)c2ccc3c(c2)OCO3)c1	-94.1*
O=[N+]([O-])c1ccc(NCCOc2ccccc2Cl)nc1	-74.1*
Cc1cccc(-c2nnc(-c3ccccc3)o2)c1	-126.8*
Cc1nnsc1C(=O)N/N=C/c1ccc2ccccc2c1O	120.0
S=C(NN=C(C1CC1)C1CC1)Nc1ccccc1	-63.2*
CCOC(=O)c1ccc(-c2c(-c3cc(OC)c(OC)c(OC)c3)noc2C)cc1F	57.6
O=C(COc1ccc(Cl)cc1)Nc1ncccn1	-99.0*
CCOC(=O)c1sc(NC(=O)CSc2nc3c(cc2C#N)CCCCC3)c(C#N)c1C	-142.8*
O=C1CN(c2ccccc2)C(=S)N1C(=O)c1ccccc1	-153.6*
CC(C)CC(=O)N/C(N)=N/c1nc2ccccc2o1	-159.6*
O=C(/C=C/c1ccc2c(c1)OCO2)NCc1ccco1	-68.1*
SMILES	aSyn UTR act
Cc1ccc(-c2cn(-c3ccccc3)c(SCC(=O)NC3CCS(=O)(=O)C3)n2)cc1C (stereo not given)	-143.5*
COc1cc2c(cc1NC(=O)COC(=O)Cn1cnc3ccccc31)oc1ccccc12	-75.8*
COc1cc(/C=C/c2ccc3c(Br)cc(Br)c(O)c3n2)ccc1O	65.4
COc1ccc(C2=NN(c3nc(-c4ccc(CNC(C)=O)cc4)cs3)C(c3ccco3)C2)cc1 (stereo not given)	-77.8*
COc1ccccc1-c1nc(-c2ccc(Br)cc2)no1	-304.5*
CCN(CC)S(=O)(=O)c1cccc(-c2nnc(SCc3nc4ccccc4s3)o2)c1	-113.0*
Cc1ccccc1NC(=O)COc1ccc2c(c1)OC(C)(C)CC2=O	-87.7*
O=[N+]([O-])c1ccc2nc(-c3ccc(Cl)cc3)[nH]c2c1	-221.4*
COCC1CCN(Cc2nc(-c3ccc4c(c3)OCO4)no2)C1 (stereo not given)	-114.4*
